Test results published in PubChem BioAssay AID1159580 (chemical genetic matrix, 2015).
The whole screen tested about 5,500 compounds, of which about 2,000 (36%) were called active. Another 18% or so got no clear call; they are omitted. Cut-off read from the data, not from the text of the source: active = normalized growth mostly below about 0.91 (no sharp cut-off); inconclusive = no clear call, values can overlap the other calls; inactive = mostly above about 0.92. The list shows a part of the results.

Experiment: chemical genetic growth profiling, strain panel (AID 1159580);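 note: tested at 20 µM; growth read once vehicle control cultures reached saturation at 30 °C; 1 = growth at the plate median or of vehicle wells; lower values mean less growth of the strain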
Conditions: S. cerevisiae deletion strains, growth OD
[1] = locus YGR229C, strain SMI1, hits give low values
[2] = locus YJR075W, strain HOC1, hits give low values
[3] = locus YMR263W, strain SAP30, hits give low values
[4] = locus YMR307W, strain GAS1, hits give low values
[5] = locus YNL153C, strain GIM3, hits give low values
[6] = locus YNL322C, strain KRE1, hits give low values

Measured: normalized growth

CC(C)c1ccc2c(c1)c(SC(C)(C)C)c(CC(C)(C)C(=O)O)n2Cc1ccc(Cl)cc1
inactive: locus YAL040C, strain CLN3, hits give low values 1.02 | locus YCL061C, strain MRC1 (second series), hits give low values 1 | locus YDR363W, strain ESC2, hits give low values 1 | locus YER002W, strain NOP16, hits give low values 1.03 | [1] 1.03 | [2] 1.02 | [3] 1.01 | [4] 1 | locus YNL128W, strain TEP1, hits give low values 0.967 | [5] 0.972 | locus YNL175C, strain NOP13, hits give low values 1.01 | locus YNL197C, strain WHI3, hits give low values 1.01 | locus YNL224C, strain SQS1, hits give low values 1.01 | [6] 1.01 | locus YOR083W, strain WHI5 (second series), hits give low values 0.992

NC(=O)N[C@@H]1O[C@H](CO)[C@@H](O)[C@H](O)[C@H]1O
inactive: locus YAL013W, strain DEP1, hits give low values 1.03 | locus YBR229C, strain ROT2, hits give low values 1.01 | locus YCL061C, strain MRC1, hits give low values 0.987 | locus YDL101C, strain DUN1, hits give low values 0.994 | locus YDR150W, strain NUM1, hits give low values 0.992 | locus YEL061C, strain CIN8, hits give low values 1.02 | locus YGR078C, strain PAC10, hits give low values 0.993 | [1] 1 | locus YHR030C, strain SLT2, hits give low values 1 | locus YHR087W, strain rtc3, hits give low values 1.01 | locus YJL187C, strain SWE1, hits give low values 1.01 | locus YJR043C, strain POL32, hits give low values 0.975 | [2] 1 | locus YKL190W, strain CNB1, hits give low values 1.01 | locus YLR039C, strain RIC1, hits give low values 1.02 | locus YLR058C, strain SHM2 (second series), hits give low values 1.01 | locus YLR085C, strain ARP6, hits give low values 1.07 | locus YLR262C, strain YPT6, hits give low values 0.981 | locus YML094W, strain GIM5, hits give low values 1.02 | locus YMR219W, strain ESC1, hits give low values 1.01 | [3] 0.999 | [4] 1.02 | [5] 0.989 | locus YNL298W, strain CLA4 (second series), hits give low values 1.05 | [6] 1 | locus YNR030W, strain Alg12, hits give low values 1.02 | locus YPL055C, strain LGE1, hits give low values 1.04 | locus YPL241C, strain CIN2, hits give low values 1.04 | locus YPR135W, strain CTF4, hits give low values 0.98
